# Data taken from PubChem BioAssay (NCATS).
# Where “and” joins values, the source holds several entries; their conditions need not be identical. Equal entries are not always repeated. Results filed as inconclusive are left out. A call without a number means that no potency is given here. Calls of active or inactive are those of the source. Unless noted, calls come from the whole dose curve; as a rule, active = well fitted curve in the direction sought with a large enough effect; inconclusive = small, poorly fitted or top-dose-only effect, or another doubt; inactive = no such curve, though single readings can be large; an effect the other way counts as inactive or inconclusive. Where a SMILES comes first, the peptide text is derived from it. The star is where a group is joined. AFC = O=c1cc(C(F)(F)F)c2ccc(N*)cc2o1
# Experiments:
# [1] = molecular target: Cytochrome P450 2C9 (Homo sapiens) (UniProt P11712); assay: Cytochrome P450 family 2 subfamily C member 9 (CYP2C9) small molecule antagonists: luciferase biochemical (cell-free) qHTS assay (AID 1645842; active = well fitted curve in the direction sought with a large enough effect in the repeat runs; an effect the other way counts as inactive or inconclusive; note: nearly all actives have a fitted effect of over 55% in size; note: potency is the fitted concentration of half-maximal effect)
# Cytochrome P450 2C9 (Homo sapiens), sequence (P11712 whole entry, looked up): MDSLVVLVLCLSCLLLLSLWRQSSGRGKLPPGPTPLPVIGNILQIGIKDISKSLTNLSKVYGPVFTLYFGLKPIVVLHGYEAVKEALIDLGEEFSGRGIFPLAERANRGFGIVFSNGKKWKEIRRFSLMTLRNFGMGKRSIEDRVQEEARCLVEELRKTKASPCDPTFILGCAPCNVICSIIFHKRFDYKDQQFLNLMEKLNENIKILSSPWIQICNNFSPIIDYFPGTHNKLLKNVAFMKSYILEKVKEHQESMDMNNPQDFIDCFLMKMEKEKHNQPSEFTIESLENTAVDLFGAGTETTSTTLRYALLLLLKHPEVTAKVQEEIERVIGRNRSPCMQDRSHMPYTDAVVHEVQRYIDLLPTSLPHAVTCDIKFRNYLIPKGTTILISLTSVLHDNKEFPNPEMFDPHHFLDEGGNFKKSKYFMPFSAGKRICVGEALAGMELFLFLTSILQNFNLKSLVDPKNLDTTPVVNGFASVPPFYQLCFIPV
# Summary of the method: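 P450-Glo CYP2C9 system: proluciferin substrate with enzyme in mix containing 0.4% BSA, 10 min at room temperature, then NADPH regeneration solution added and incubated 1 h at 37C. Detection reagent stopped reaction; luminescence read after 20 min as RLU.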
# [2] = Primary qHTS for inhibitors of nuclear receptor binding SET domain protein 2 (NSD2) in an isogenic RCH-ACV NSD2 p.E1099K mutant (9B) (AID 1645876); note: nearly all actives have a fitted effect of over 70% in size
# [3] = Primary qHTS for inhibitors of nuclear receptor binding SET domain protein 2 (NSD2) in an RCH-ACV wild type WT cells (2C) (AID 1645877); note: nearly all actives have a fitted effect of over 70% in size; note: potency is the fitted concentration of half-maximal effect
# [4] = molecular target: N-terminal Xaa-Pro-Lys N-methyltransferase 1 (Homo sapiens) (UniProt Q9BV86); assay: Confirmatory qHTS for Inhibitors of N-terminal methyltransferase 1 (NTMT1): MTaseGlo Assay (AID 1645874);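 note: luminescence from SAH made as NTMT1 methylates SPKRIA peptide using SAM; series mostly up to about 100 µM; nearly all actives have a fitted effect of over 65% in size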
# N-terminal Xaa-Pro-Lys N-methyltransferase 1 (Homo sapiens), sequence (Q9BV86 whole entry, looked up): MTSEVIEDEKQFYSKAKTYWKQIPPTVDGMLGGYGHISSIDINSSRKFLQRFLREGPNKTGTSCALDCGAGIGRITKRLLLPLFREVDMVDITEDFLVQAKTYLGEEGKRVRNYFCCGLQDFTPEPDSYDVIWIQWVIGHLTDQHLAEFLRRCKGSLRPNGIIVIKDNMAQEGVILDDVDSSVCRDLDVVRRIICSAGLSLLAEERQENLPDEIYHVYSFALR
# Summary of the method: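 Room-temperature NTMT1 reaction, 30 min, with 100 uM SAM and 1 uM SPKRIA substrate; enzyme 125 nM. Read-out: MTase-Glo luminescence, normalized to no-enzyme and DMSO controls.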
# [5] = molecular target: Cytochrome P450 3A4 (Homo sapiens) (UniProt P08684); assay: Cytochrome P450 family 3 subfamily A member 4 (CYP3A4) small molecule antagonists: luciferase qHTS assay (AID 1645841; active = well fitted curve in the direction sought with a large enough effect in the repeat runs; an effect the other way counts as inactive or inconclusive; note: nearly all actives have a fitted effect of over 45% in size)
# Cytochrome P450 3A4 (Homo sapiens), sequence (P08684 whole entry, looked up): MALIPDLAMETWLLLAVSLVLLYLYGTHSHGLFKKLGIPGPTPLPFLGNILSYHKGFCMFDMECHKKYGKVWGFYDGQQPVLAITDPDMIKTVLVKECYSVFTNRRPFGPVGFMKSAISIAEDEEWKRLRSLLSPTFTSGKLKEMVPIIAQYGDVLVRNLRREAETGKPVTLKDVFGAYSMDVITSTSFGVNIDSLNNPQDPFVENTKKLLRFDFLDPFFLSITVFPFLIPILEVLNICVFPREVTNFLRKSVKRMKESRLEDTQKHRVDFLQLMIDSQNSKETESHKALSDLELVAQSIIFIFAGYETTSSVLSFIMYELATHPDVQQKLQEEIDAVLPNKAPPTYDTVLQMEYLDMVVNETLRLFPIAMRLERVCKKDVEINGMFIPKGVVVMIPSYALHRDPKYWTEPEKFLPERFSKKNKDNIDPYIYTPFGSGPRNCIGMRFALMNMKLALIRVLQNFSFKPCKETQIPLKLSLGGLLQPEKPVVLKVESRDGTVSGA
# Summary of the method: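 Luminescent CYP3A4 activity readout: compounds plus enzyme-substrate mix 10 min at room temperature, reaction started with NADPH regenerating system for 1 h, stopped with detection reagent, read after 20 min. Ketoconazole served as control.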
# [6] = molecular target: Rap guanine nucleotide exchange factor 3 (Homo sapiens) (UniProt O95398); assay: Confirmatory qHTS for antagonist of cAMP-regulated guanine nucleotide exchange factor 3 (EPAC1) (AID 1645880); settings: EPAC1 Rap1B-BODIPY-GDP exchange, fluorescence; note: potency is the fitted concentration of half-maximal effect; nearly all actives have a fitted effect of over 55% in size
# Rap guanine nucleotide exchange factor 3 (Homo sapiens), sequence (O95398 whole entry, looked up): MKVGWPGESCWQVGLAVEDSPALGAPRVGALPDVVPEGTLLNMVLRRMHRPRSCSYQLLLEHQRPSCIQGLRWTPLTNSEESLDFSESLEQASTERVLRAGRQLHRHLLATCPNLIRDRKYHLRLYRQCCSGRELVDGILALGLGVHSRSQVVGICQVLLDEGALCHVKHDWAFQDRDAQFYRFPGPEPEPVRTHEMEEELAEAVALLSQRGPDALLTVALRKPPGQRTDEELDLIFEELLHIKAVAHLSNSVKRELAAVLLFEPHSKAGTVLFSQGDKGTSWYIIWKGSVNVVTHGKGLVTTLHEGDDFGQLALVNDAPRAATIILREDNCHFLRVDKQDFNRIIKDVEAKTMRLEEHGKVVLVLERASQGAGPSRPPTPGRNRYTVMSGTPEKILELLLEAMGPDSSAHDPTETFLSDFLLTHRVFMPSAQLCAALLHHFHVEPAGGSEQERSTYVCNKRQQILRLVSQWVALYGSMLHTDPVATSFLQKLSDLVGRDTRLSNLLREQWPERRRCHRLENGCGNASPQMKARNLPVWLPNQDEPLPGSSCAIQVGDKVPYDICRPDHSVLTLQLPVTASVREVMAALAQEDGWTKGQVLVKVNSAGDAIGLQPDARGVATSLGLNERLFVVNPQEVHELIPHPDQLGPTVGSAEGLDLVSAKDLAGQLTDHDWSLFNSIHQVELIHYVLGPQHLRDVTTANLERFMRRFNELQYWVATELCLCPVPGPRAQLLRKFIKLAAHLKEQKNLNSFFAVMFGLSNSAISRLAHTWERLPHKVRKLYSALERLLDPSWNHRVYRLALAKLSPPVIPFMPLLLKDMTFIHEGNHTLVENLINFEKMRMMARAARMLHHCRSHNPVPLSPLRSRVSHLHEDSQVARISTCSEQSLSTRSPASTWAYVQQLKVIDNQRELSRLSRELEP
# Summary of the method: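 Released BODIPY-GDP fluoresces less than Rap1-bound BODIPY-GDP; the signal is followed at 480/540 nm at 5-min intervals over 30 min, after 5 min at room temperature. Reactions contain 100 nM EPAC1, 250 nM RAP1B-BODIPY-GDP and 50 uM GDP; results are normalized to ATA and DMSO.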
# [7] = molecular target: Rap guanine nucleotide exchange factor 3 (Homo sapiens) (UniProt O95398); assay: Confirmatory qHTS for agonist of cAMP-regulated guanine nucleotide exchange factor 3 (EPAC1) (AID 1645881);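 note: EPAC1 catalysed release of BODIPY-GDP from Rap1B seen as fluorescence loss; nearly all actives have a fitted effect of over 75% in size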
compound,measurement,setting,value
COc1cc2c(cc1OC)CN(C(=O)[C@@H](NCc1ccncc1)C(C)(C)C)CC2,Potency,[1],1.69 µM (active)
same,Potency,[2],inactive
same,Potency,[3],inactive
CC(C)(O)c1ccc2c(c1)C(=O)CC1[C@](C)(CO)CCC[C@]21C (stereo partly drawn),Potency,[4],inactive
same,Potency,[2],inactive
same,Potency,[3],inactive
CC(C)(C)c1cc(CN2CCN(CC(O)c3ccc(Cl)cc3)CC2)cc(C(C)(C)C)c1O (stereo not drawn),Potency,[1],8.49 µM (active)
Cc1cccc(-c2[nH]c(CNc3ccccc3F)nc2-c2ccc3ncnn3c2)n1,Potency,[1],21.3 µM (active)
CC(C)(C)NCC(O)COc1cccc2c1CCCC2=O (stereo not drawn),Potency,[1],inactive
same,Potency,[3],4.59 µM (active)
C(#Cc1cccc(CN2CCOCC2)c1)CCN1CCCCC1,Potency,[1],inactive
same,Potency,[2],inactive
same,Potency,[3],inactive
Cc1nn(C)c2c1C(c1ccc(C(F)(F)F)cc1)C(C#N)=C(N)O2 (stereo not drawn),Potency,[1],21.3 µM (active)
same,Potency,[2],inactive
same,Potency,[3],inactive
CC(=O)N[C@@H](CC(C)C)C(=O)N[C@@H](CCC(=O)O)C(=O)N[C@@H](CCC(=O)O)C(=O)N[C@@H](CC(=O)O)C(=O)Nc1ccc2c(C(F)(F)F)cc(=O)oc2c1 (Ac-LEED-{AFC}),Potency,[4],inactive
same,Potency,[2],inactive
same,Potency,[3],inactive
CC1(C)CCC(C)(C)c2cc3c(cc21)Sc1ccccc1N=C3c1ccc(C(=O)O)cc1,Potency,[1],inactive
same,Potency,[2],inactive
same,Potency,[3],inactive
O=S(=O)(Nc1ccc(C(O)(C(F)(F)F)C(F)(F)F)cc1)c1cccs1,Potency,[1],1.9 µM (active)
CC(=O)OCC(=O)[C@@]12OC3(CCCC3)O[C@@H]1C[C@H]1[C@@H]3CCC4=CC(=O)C=C[C@]4(C)[C@@]3(F)[C@@H](O)C[C@@]12C,Potency,[1],13.5 µM (active)
Cc1nnc(C(C)C)n1C1CC2CCC(C1)N2CC[C@H](NC(=O)C1CCC(F)(F)CC1)c1ccccc1 (stereo partly drawn),Potency,[1],inactive
same,Potency,[2],inactive
O=C(/C=C/c1c(C(=O)O)[nH]c2cc(Cl)cc(Cl)c12)Nc1ccccc1,Potency,[1],21.3 µM (active)
same,Potency,[2],inactive
same,Potency,[3],inactive
CC[C@H]1OC(=O)C[C@@H](O)[C@H](C)[C@@H](O[C@@H]2O[C@H](C)[C@@H](O)[C@H](N(C)C)[C@H]2O)[C@@H](CCN2C[C@H](C)C[C@H](C)C2)C[C@@H](C)C(=O)/C=C/C(C)=C/[C@@H]1CO[C@@H]1O[C@H](C)[C@@H](O)[C@@H](OC)[C@H]1OC,Potency,[1],inactive
same,Potency,[2],inactive
same,Potency,[3],inactive
O=C(O)c1ccc(CCCc2ccc(OCCc3ccc(F)cc3)cc2)o1,Potency,[1],inactive
CC(NCc1ccc(OCc2cccc(F)c2)cc1)C(N)=O (stereo not drawn),Potency,[1],inactive
same,Potency,[2],inactive
same,Potency,[3],inactive
COc1ccccc1[C@@H]1C2=C(CC(C)(C)CC2=O)Nc2n[nH]c(C(F)(F)F)c21,Potency,[1],8.49 µM (active)
same,Potency,[2],inactive
same,Potency,[3],inactive
CCOc1nc2cccc(C(=O)OCc3oc(=O)oc3C)c2n1Cc1ccc(-c2ccccc2-c2noc(O)n2)cc1,Potency,[1],3.38 µM (active)
same,Potency,[2],inactive
same,Potency,[3],inactive
C=CC(C)(CC/C=C(\C)CC/C=C(\C)CC(O)/C=C(\C)C(=O)O)O[C@@H]1O[C@H](CO)[C@@H](O)[C@H](O)[C@H]1O[C@@H]1O[C@H](CO)[C@@H](O)[C@H](O)[C@H]1O (stereo partly drawn),Potency,[2],inactive
CCOC(=O)c1ccc(N(C)c2csc(-c3ccccc3)n2)cc1,Potency,[1],0.674 µM (active)
same,Potency,[2],inactive
same,Potency,[3],inactive
O=C(NC[C@H](O)CN1CCc2ccccc2C1)c1cc(NC2COC2)ncn1,Potency,[5],inactive
same,Potency,[1],inactive
same,Potency,[2],inactive
O=C(c1ccc(F)cc1)C1CCN(CCn2c(=O)nc3n(c2=O)CCCC3)CC1,Potency,[1],inactive
same,Potency,[2],inactive
same,Potency,[3],inactive
C[C@H](NCc1ccc(OCc2ccccc2F)cc1)C(N)=O,Potency,[1],inactive
same,Potency,[2],inactive
same,Potency,[3],inactive
CCCCC(CC)COC(=O)CC(C(=O)OCC(CC)CCCC)S(=O)(=O)O (stereo not drawn),Potency,[1],inactive
same,Potency,[6],35.2 µM (active) and 9.93 µM (active)
same,outcome,[7],inactive
COc1cc(N2CCC(O)CC2)ccc1Nc1cc(Nc2ccccc2S(=O)(=O)C(C)C)c2cc[nH]c2n1,Potency,[1],6.61 µM (active)
same,Potency,[2],inactive
same,Potency,[3],inactive
CCN(CC)Cc1cc(Nc2ccnc3cc(Cl)ccc23)ccc1O,Potency,[1],inactive
C#Cc1cnc2[nH]c(=O)n(C(CC)CC)c2n1,Potency,[5],inactive
same,Potency,[1],8.49 µM (active)
same,Potency,[2],inactive
same,Potency,[3],inactive
CC(C)C(=O)c1cn(CC(=O)COc2ccc(Oc3ccccc3)cc2)c2ccc(C(=O)O)cc12,Potency,[1],inactive
same,Potency,[2],inactive
same,Potency,[3],inactive
CCn1cc(C2=NOC(C(=O)Nc3c(C)n(C)n(-c4ccccc4)c3=O)C2)c(C)n1 (stereo not drawn),Potency,[1],1.9 µM (active)
same,Potency,[2],inactive
same,Potency,[3],inactive
C=C(C)[C@@H]1CC[C@](C)(O)[C@@H](OC(=O)c2ccccc2)C1,Potency,[2],inactive
